This passage reports Potency and outcome results from PubChem BioAssay (Tox21).

Test [1] is described as follows: qHTS assay for small molecule agonists of the p53 signaling pathway (AID 651631; calls by dose curve; also: nearly all actives have a fitted effect of over 15% in size; also: potency is read from the fitted curve at half-maximal effect). An outline of the steps: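 Readout was fluorescence from the LiveBLAzer FRET substrate, applied for 2 h at room temperature after 16 h compound exposure at 37 °C. Cells were the p53RE-bla HCT-116 line, with beta-lactamase driven by p53 response elements.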
The nature of test [2]: qHTS assay for small molecules that induce genotoxicity in human embryonic kidney cells expressing luciferase-tagged ATAD5 (AID 651632). Also: nearly all actives have a fitted effect of over 15% in size. An outline of the steps: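 Genotoxicity read-out via ATAD5-luciferase: HEK293T cells, 16 hr compound incubation at 37C, Amplite detection.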
Test [3] is described as follows: qHTS assay for small molecule agonists of the p53 signaling pathway - cell viability (AID 651633; calls by dose curve; also: nearly all actives have a fitted effect of over 30% in size; also: potency is read from the fitted curve at half-maximal effect). An outline of the steps: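 p53RE-bla cells were treated with compound for 16 hours at 37 C. Cytotoxicity was then measured as CellTiter-Glo luminescence after 30 min at room temperature.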
(qHTS replaces the single test concentration by a dilution series.)

The nature of test [4]: qHTS assay for small molecules that induce genotoxicity in human embryonic kidney cells expressing luciferase-tagged ATAD5 - cell viability (AID 651634; calls by dose curve; also: nearly all actives have a fitted effect of over 25% in size). A digest of the protocol: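 Live-cell protease activity (CellTiter-Fluor, fluorescence) indicates viability. HEK293T cells with luciferase-tagged ATAD5; 15.5 hr compound treatment at 37C.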
Test [5] is described as follows: qHTS assay to test for compound auto fluorescence at 590 nm (red) in HepG2 cells (AID 720674). A digest of the protocol:
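Fluorescence at 590 nm emission following 540 nm excitation was recorded from HepG2 wells one hour after compound transfer, with DMSO-only wells as vehicle and Rose Bengal sodium equivalency as the scale.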

Test [6] can be described thus: qHTS assay to test for compound auto fluorescence at 535 nm (green) in HepG2 cells (AID 720675).
Test [7] is described as follows: qHTS assay to test for compound auto fluorescence at 460 nm (blue) in HEK293 cells (AID 720678). A digest of the protocol: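 HEK293, 2,000 cells/well, 10% dialyzed FBS; attach 4-5 hr 37C; pin compound or DMSO; o/n 37C/5% CO2; fluorescence 405/460 nm; triamterene-equivalent units.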
Test [8] can be described thus: qHTS assay to test for compound auto fluorescence at 590 nm (red) in HEK293 cells (AID 720679). A digest of the protocol:
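Intensity at 540nm excitation and 590nm emission is reported as Rose Bengal sodium-equivalent autofluorescence. Measurements followed overnight exposure (37C, 5% CO2) of HEK293 cells, 2,000 per well, to 23 nL compound.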

Test [9] in a line: qHTS assay for small molecule disruptors of the mitochondrial membrane potential - cell viability (AID 720634; calls by dose curve;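 also: human HepG2 liver cancer cells; series mostly up to about 83 µM; nearly all actives have a fitted effect of over 20% in size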). A digest of the protocol: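 Human hepatoma HepG2 cells were treated for 1 hr with test chemicals, then given m-MPI dye and CellTiter-Glo. Cell viability reflects luminescence proportional to cellular ATP.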
Test [10] is described as follows: qHTS assay for small molecule disruptors of the mitochondrial membrane potential (AID 720635). Also: potency is read from the fitted curve at half-maximal effect. A digest of the protocol: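 HepG2 cells exposed to compound 1 hr at 37C, then Mito-MPS dye 30 min. Ratio read of aggregate (540/590 nm) versus monomer (490/535 nm) fluorescence.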

“And” between values parts separate entries of the source, which are not always exact repeats. Equal entries are not always repeated. Records with an inconclusive call do not appear. More than one record can exist for a structure, and the calls need not agree. The source made the active and inactive calls. Unless noted, calls follow the shape of the dose curve; as a rule, active = well fitted curve in the direction sought with a large enough effect in the repeat runs; inconclusive = weak or mixed curves; inactive = no such curve, though single readings can be large; an effect the other way counts as inactive or inconclusive.

Take `CC1=CCC(C(C)(C)O)CC1` (stereo unspecified): the Potency result in test [1], in [2], in [3], in test [4], in test [5] and in [6] was “inactive” each time. Further, the Potency result in test [8] is “inactive”. Also, in test [7], the molecule was called inactive.
On to `CC(C)=CCCC(C)CCO` (stereo unspecified), for which the Potency entry in [1], in [2], in test [3], in [4], in test [5] and in test [6] was “inactive” throughout. For the same molecule, the Potency entry in test [8] was “inactive”. Also, the call in [7] was inactive.
In the case of `Nc1ccc(Cl)cc1Cl`, the Potency result in test [1], in test [2], in [3], in test [4], in [9] and in test [10] was “inactive” each time. Besides, the Potency entry in test [5] and in [8] was “inactive” in each case. Also, the molecule was called inactive in test [7].
In the case of `c1cc(-c2ccncc2)ccn1`, the Potency entry in [1], in test [2], in [3], in test [4], in [5] and in test [6] was “inactive” in each case. Further, the Potency entry in test [8] was “inactive”. Also, the molecule was called inactive in [7].
Regarding `Nc1ccc(S(=O)(=O)Nc2cnc3ccccc3n2)cc1`, the Potency entry in test [1], in test [2], in test [3], in [4], in test [10] and in test [5] was “inactive” in each case. Also, the Potency result in test [6] and in [8] was “inactive” each time. Further, the outcome in [7] was inactive.
Regarding `CCCCC(CC)COC(=O)c1ccc(N(C)C)cc1` (stereo unspecified), the Potency result in test [1], in [2], in test [3], in [4], in test [9] and in test [5] was “inactive” in each case. The Potency entry in [6] and in test [8] was “inactive” in each case. For the same molecule, in test [10], the Potency was 8.68 µM (active) and 21.7 µM (active). For the same molecule, the molecule was classed as inactive in test [7].
Regarding `C#C[C@]1(O)CC[C@H]2[C@@H]3CCc4cc(OC)ccc4[C@H]3CC[C@@]21C`, the Potency entry in test [1], in [2], in test [3], in test [4], in test [9] and in test [5] was “inactive” throughout. Besides, the Potency result in test [8] was “inactive”. For the same molecule, in test [10], the Potency was 19.3 µM (active). The outcome in [7] was inactive.
Take `CCCCC(CC)COP(=O)(OCC(CC)CCCC)OCC(CC)CCCC` (stereo unspecified): the Potency result in test [1], in test [2], in test [3], in [4], in [9] and in test [10] was “inactive” each time. For the same molecule, the Potency entry in [5] and in [8] was “inactive” each time. Moreover, in test [7], the result was inactive.
As to `Cc1c(C(N)=O)cc([N+](=O)[O-])cc1[N+](=O)[O-]`, the Potency entry in test [1], in test [2], in test [3], in test [4], in [9] and in test [10] was “inactive” throughout. The Potency entry in test [5], in test [6] and in test [8] was “inactive” throughout. Moreover, the result in [7] was inactive.
Take `COc1ccc(OC)c(C(O)CNC(=O)CN)c1` (stereo unspecified): the Potency result in test [1], in test [2], in [3], in [4], in test [9] and in test [10] was “inactive” each time. Besides, the Potency result in [5] and in [8] was “inactive” in each case. Besides, the call in test [7] was inactive.
With `CC(C)OC=O`, the Potency entry in test [1], in test [2], in test [3], in test [4], in test [10] and in [5] was “inactive” in each case. Also, the Potency entry in test [6] and in test [8] was “inactive” each time. In addition, the molecule was classed as inactive in test [7].
For the molecule `O=Cc1ccccc1O`, the Potency result in test [1], in [2], in [3], in test [4], in test [10] and in test [5] was “inactive” each time. In test [8], the Potency result was “inactive”. Besides, the molecule was classed as inactive in test [7].
As for `COC(=O)CCC(=O)OC`, the Potency result in test [1], in test [2], in test [3], in test [4], in test [10] and in [5] was “inactive” in each case. The Potency result in [6] and in [8] was “inactive” in each case. In addition, in [7], the molecule was classed as inactive.
Consider `CC(C)(C)NC(=O)[C@H]1CC[C@H]2[C@@H]3CC[C@H]4NC(=O)C=C[C@]4(C)[C@H]3CC[C@]12C`, for which the Potency entry in test [1], in [2], in [3], in [4], in [9] and in [10] was “inactive” each time. The Potency entry in test [5] and in test [8] was “inactive” in each case. Moreover, the outcome in test [7] was inactive.
`Cc1ccc(C)c(O)c1C`: the Potency result in [1], in test [2], in test [3], in [4], in test [10] and in test [5] was “inactive” throughout. Besides, the Potency result in test [6] and in test [8] was “inactive” in each case. The molecule was called inactive in test [7].
Turning to `Cc1ncc[nH]1`, the Potency result in test [1], in test [2], in [3], in [4], in [10] and in test [5] was “inactive” throughout. Besides, the Potency result in test [6] and in test [8] was “inactive” in each case. Moreover, the call in [7] was inactive.
As to `CCC(C)OC(=O)c1ccc(O)cc1` (stereo unspecified), the Potency result in test [1], in [2], in [3], in test [4], in test [5] and in [6] was “inactive” each time. The Potency result in test [8] is “inactive”. Besides, in test [10], the Potency was 24.5 µM (active) and 17.2 µM (active). Also, in test [7], the result was inactive.
As to `C[C@]12CCC(=O)C=C1CC[C@@H]1[C@@H]2C(=O)C[C@@]2(C)[C@H]1CC[C@]2(O)C(=O)CO`, the Potency entry in test [1], in test [2], in test [3], in [4], in test [9] and in test [5] was “inactive” each time. For the same molecule, the Potency result in [6] and in [8] was “inactive” throughout. Moreover, the call in [7] was inactive.
For `CCCCCCCCCCCO`, the Potency result in [1], in test [2], in test [4], in test [9], in test [5] and in [8] was “inactive” each time. In addition, the Potency result in test [3] is “inactive and 61.1 µM (active)”; in test [10], “inactive and 21.7 µM (active)”. In addition, the molecule was classed as inactive in [7].
`CC(=O)CC/C=C(\C)CCC=C(C)C`: the Potency entry in test [1], in [2], in test [3], in test [4], in test [10] and in [5] was “inactive” each time. Also, the Potency result in test [6] and in test [8] was “inactive” each time. The molecule was classed as inactive in test [7].
As for `O=S(=O)(O)c1ccc(O)cc1`, the Potency entry in [1], in [2], in [3], in [4], in [9] and in [10] was “inactive” in each case. Further, the Potency result in test [5] and in test [8] was “inactive” each time. Further, the molecule was called inactive in [7].
As to `O=C1c2cccc(O)c2C(=O)c2c(O)cccc21`, the Potency in test [1] was 19.5 µM (active); in [10], 2.37 µM (active) and 3.1 µM (active). The Potency result in test [2], in test [3], in test [4], in [5], in test [6] and in test [8] was “inactive” in each case. In test [7], the call was inactive.
